Assay outcomes: PubChem BioAssay, several laboratories
A selection: hits, their analogues and other compounds. The true share with any hit is near 4.5%.
697 NFkB inh – lowers PMA/ionomycin-induced NF-kB signal in 697 B cells. 697 B-cell NF-kB luciferase reporter, 16 h. inhibition, % at 4 µM. hit rate 0.33% among 330,000. AID 435022; in the data active means inhibition above about 35%
Jurkat NFkB inh – lowers PMA/ionomycin-induced NF-kB signal in Jurkat cells; AID 435003; inhibition, % at 4 µM; PMA/ionomycin-induced NF-kB luciferase reporter, luminescence; hit rate 0.53% among 330,000; in the data active means inhibition above about 50%
Mdm2 MdmX PPI – disrupts the human Mdm2-MdmX interaction | O15151+Q00987 | SaOS-2 split-luciferase Mdm2/MdmX complementation, luminescence | inhibition, % at 8 µM | hit rate 3% among 330,000;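 active means inhibition of at least 50% at 8 µM in the primary screen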
Target sequence (O15151 whole entry, looked up): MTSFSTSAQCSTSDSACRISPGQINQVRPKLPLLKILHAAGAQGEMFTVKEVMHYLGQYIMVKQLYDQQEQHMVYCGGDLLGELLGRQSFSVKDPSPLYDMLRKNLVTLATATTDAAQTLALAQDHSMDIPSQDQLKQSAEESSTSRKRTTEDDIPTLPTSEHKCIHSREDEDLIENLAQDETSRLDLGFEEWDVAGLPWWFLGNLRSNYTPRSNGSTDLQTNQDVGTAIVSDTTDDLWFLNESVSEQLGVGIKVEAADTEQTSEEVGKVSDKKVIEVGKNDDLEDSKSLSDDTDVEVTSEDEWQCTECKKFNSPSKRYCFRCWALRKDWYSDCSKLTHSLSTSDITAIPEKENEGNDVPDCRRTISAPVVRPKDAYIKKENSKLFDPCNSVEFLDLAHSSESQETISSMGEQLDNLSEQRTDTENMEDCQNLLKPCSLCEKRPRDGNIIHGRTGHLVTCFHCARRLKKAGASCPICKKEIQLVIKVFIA
Target sequence (Q00987 whole entry, looked up): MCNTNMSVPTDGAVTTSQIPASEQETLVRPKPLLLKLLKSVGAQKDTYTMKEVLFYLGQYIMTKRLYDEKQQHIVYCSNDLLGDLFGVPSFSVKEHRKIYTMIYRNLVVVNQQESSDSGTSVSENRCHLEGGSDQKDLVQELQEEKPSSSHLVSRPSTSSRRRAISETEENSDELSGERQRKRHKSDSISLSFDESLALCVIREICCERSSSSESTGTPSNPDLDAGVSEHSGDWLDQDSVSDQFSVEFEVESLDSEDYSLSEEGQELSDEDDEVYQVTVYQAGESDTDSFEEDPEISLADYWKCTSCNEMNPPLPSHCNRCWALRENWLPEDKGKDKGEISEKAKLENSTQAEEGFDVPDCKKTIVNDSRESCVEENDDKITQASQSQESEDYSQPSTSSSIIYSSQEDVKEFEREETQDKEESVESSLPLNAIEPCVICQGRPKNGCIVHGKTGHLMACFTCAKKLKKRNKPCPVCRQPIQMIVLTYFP
CSC inhib – cancer stem cell inhibition. cancer stem cell-like cells viability, luminescence. inhibition, % at 7.5 µM. hit rate 1.1% among 300,000. AID 2717; in the data active means inhibition above about 75%; tested in HMLE shEcad cells
Gli-Sufu block – blocks Gli-Sufu signaling in a luciferase reporter; Sufu-KO-LIGHT fibroblasts, Gli luciferase reporter luminescence; inhibition, % at 5 µM; hit rate 0.74% among 340,000; AID 588413;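 active means inhibition above about 55%, limit read from the data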;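 further: 0% = DMSO-treated cells and 100% = wells with medium but no cells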
Beta apoptosis – beta cell apoptosis inhibition. hit rate 0.8% among 300,000. INS-1E cytokine-induced death, ATP luminescence, 48 h; percent of positive-control rescue, neutral wells zero. protection from apoptosis, % (test concentration not listed);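 active means Every replicate reaches about 75%, or at least half do and their mean reaches it too, limit read from the data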;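 further: 0% = cytokine-treated negative control wells and 100% = positive control rescue; higher means more ATP so stronger rescue from cytokine killing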
Mdm2-MdmX conf – confirmation of human Mdm2/MdmX interaction inhibitors. shares compounds with Mdm2 MdmX PPI. Mdm2-MdmX binding, luminescent assay. inhibition, % at 8 µM. hit rate 55% among 10,000. AID 489028; in the data active means inhibition above about 40%
Full FLuc ctr – inhibits full-length luciferase, flagging false Mdm2/MdmX hits | shares compounds with Mdm2 MdmX PPI | SaOS-2 full-length luciferase counterscreen, luminescence | inhibition, % at 8 µM | hit rate 77% among 6,200;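 active means mean inhibition at 8 µM reaching about 37%, which flags the compound as non-specific, limit read from the data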;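 further: p53-null SaOS-2 cells with luciferase driven by a doxycycline-inducible promoter; compound on cells about two nights before reading with doxycycline added after day one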
Gli-Sufu confirm – confirmation of Gli-SUFU pathway antagonists. shares compounds with Gli-Sufu block. Sufu-KO-LIGHT cells, Gli luciferase reporter, luminescence. inhibition, % at 5 µM. hit rate 40% among 2,500. AID 602428;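 active means mean inhibition at 5 µM reaching about 45%, limit read from the data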;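 further: plate controls were DMSO-treated cells for no effect and wells lacking cells for full effect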
Gli cytotox – cytotoxicity counter-screen for Gli-SUFU antagonists; cytotoxicity, % at 5 µM; shares compounds with Gli-Sufu block; AID 651994; hit rate 32% among 2,500; Sufu-KO-LIGHT cells cytotoxicity, ATP luminescence;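 active means mean cytotoxicity at 5 µM above about 25%, limit read from the data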;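 further: cells exposed to compound overnight for roughly 16 to 18 hours; plate controls were DMSO wells with cells for no effect and medium without cells for full effect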
Wnt3a cs – Wnt3a reporter inhibition counter-screen; shares compounds with Gli-Sufu block; Wnt-LIGHT cells, Wnt3a-driven luciferase reporter, luminescence; inhibition, % at 6.25 µM; hit rate 20% among 2,500; AID 651995;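 active means mean inhibition above about 25%, limit read from the data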
* marks the source's active call; other numbers are inactive results.

Nc1ccc(C(=O)N/N=C\c2cc(N=Nc3cccc4ccccc34)ccc2O)cc1 was read as 697 NFkB inh -57, Jurkat NFkB inh 7, Mdm2 MdmX PPI 57*, CSC inhib 98*, Gli-Sufu block 67*, Beta apoptosis 70, Mdm2-MdmX conf 67*, Full FLuc ctr 36*, Gli-Sufu confirm 65*, Gli cytotox 40* and Wnt3a cs 59*.
`O=C(Cn1ccc([N+](=O)[O-])n1)c1ccccc1` gave 697 NFkB inh -14, Jurkat NFkB inh -17, Mdm2 MdmX PPI -19, Gli-Sufu block 51, Beta apoptosis -1, Gli-Sufu confirm 8, Gli cytotox 21 and Wnt3a cs -5.
Screening COc1ccc(-n2nc3c(N4CCC(C(=O)NC5CCCCC5)CC4)nnc(C)c3c2C)cc1 returned 697 NFkB inh 6, Jurkat NFkB inh 19, Mdm2 MdmX PPI 97*, CSC inhib 5, Gli-Sufu block 91*, Beta apoptosis 12, Mdm2-MdmX conf 22, Full FLuc ctr 76*, Gli-Sufu confirm 24, Gli cytotox 17 and Wnt3a cs -92.
Screening N#CC(C#N)=C1C=CC=CN1/C(=C\c1ccco1)C(=O)c1ccccc1 returned CSC inhib -41, Gli-Sufu block 38 and Beta apoptosis inconclusive.
For COc1ccc(-n2nc(C(=O)c3cccs3)cc(-c3nc4ccccc4[nH]3)c2=N)cc1 the results were 697 NFkB inh -147, Jurkat NFkB inh -7, Mdm2 MdmX PPI 98*, CSC inhib 49, Gli-Sufu block 98*, Beta apoptosis -19, Mdm2-MdmX conf 49*, Full FLuc ctr 31, Gli-Sufu confirm 3, Gli cytotox -16 and Wnt3a cs -13.
For Cc1cc(/C=c2/sc3nc4ccccc4n3c2=O)c(C)n1-c1ccccn1 the results were 697 NFkB inh -75, Jurkat NFkB inh 1, Mdm2 MdmX PPI 69*, CSC inhib 26, Gli-Sufu block 86*, Beta apoptosis 23, Mdm2-MdmX conf 94*, Full FLuc ctr 14, Gli-Sufu confirm 94*, Gli cytotox 29* and Wnt3a cs 104*.
For CC(Sc1nnc(C2CC2)n1C)C(=O)Nc1ccc(N2CCOCC2)cc1 (stereo not given) the results were 697 NFkB inh -19, Jurkat NFkB inh -12, Mdm2 MdmX PPI 10 and Gli-Sufu block -10.
Screening O=C(O)c1ccc(Oc2nc3ccccc3s2)cc1 returned Gli-Sufu block -47.
Screening O=C(C[C@H]1C/C=C\C[C@H](NC(=O)OCC2c3ccccc3-c3ccccc32)C(=O)O[C@H](c2ccccc2)CNC1=O)N[C@H](CO)Cc1ccccc1 returned 697 NFkB inh -9, Jurkat NFkB inh -13, Mdm2 MdmX PPI 78*, Gli-Sufu block 63*, Beta apoptosis 35, Mdm2-MdmX conf 47*, Full FLuc ctr 56*, Gli-Sufu confirm 54*, Gli cytotox 34* and Wnt3a cs -12.
Screening O=C1/C(=C/c2ccccc2)SC(=S)N1CCCC(=O)N1CCCCC1CCO (stereo not given) returned 697 NFkB inh -18, Jurkat NFkB inh 12, Mdm2 MdmX PPI 85*, CSC inhib 15, Gli-Sufu block 59*, Beta apoptosis -59, Mdm2-MdmX conf 57*, Full FLuc ctr 37*, Gli-Sufu confirm 25, Gli cytotox 2 and Wnt3a cs -4.
